Results reported in article PMC4336329 (PLoS ONE, 2015).
In all, about 310,000 compounds went through this assay and about 14,000 (4.5%) showed an effect of 50% or more. The effect is printed as a negative number. The list comes from a sample in which strong results are over-represented; it also holds similar structures and randomly drawn compounds.

biological target: human ether-à-go-go-related gene (hERG) potassium channel (human, UniProt Q12809); assay: primary screen, population patch clamp on CHO cells stably expressing hERG; higher = less effect of the substance
Sequence (Q12809 whole entry, looked up): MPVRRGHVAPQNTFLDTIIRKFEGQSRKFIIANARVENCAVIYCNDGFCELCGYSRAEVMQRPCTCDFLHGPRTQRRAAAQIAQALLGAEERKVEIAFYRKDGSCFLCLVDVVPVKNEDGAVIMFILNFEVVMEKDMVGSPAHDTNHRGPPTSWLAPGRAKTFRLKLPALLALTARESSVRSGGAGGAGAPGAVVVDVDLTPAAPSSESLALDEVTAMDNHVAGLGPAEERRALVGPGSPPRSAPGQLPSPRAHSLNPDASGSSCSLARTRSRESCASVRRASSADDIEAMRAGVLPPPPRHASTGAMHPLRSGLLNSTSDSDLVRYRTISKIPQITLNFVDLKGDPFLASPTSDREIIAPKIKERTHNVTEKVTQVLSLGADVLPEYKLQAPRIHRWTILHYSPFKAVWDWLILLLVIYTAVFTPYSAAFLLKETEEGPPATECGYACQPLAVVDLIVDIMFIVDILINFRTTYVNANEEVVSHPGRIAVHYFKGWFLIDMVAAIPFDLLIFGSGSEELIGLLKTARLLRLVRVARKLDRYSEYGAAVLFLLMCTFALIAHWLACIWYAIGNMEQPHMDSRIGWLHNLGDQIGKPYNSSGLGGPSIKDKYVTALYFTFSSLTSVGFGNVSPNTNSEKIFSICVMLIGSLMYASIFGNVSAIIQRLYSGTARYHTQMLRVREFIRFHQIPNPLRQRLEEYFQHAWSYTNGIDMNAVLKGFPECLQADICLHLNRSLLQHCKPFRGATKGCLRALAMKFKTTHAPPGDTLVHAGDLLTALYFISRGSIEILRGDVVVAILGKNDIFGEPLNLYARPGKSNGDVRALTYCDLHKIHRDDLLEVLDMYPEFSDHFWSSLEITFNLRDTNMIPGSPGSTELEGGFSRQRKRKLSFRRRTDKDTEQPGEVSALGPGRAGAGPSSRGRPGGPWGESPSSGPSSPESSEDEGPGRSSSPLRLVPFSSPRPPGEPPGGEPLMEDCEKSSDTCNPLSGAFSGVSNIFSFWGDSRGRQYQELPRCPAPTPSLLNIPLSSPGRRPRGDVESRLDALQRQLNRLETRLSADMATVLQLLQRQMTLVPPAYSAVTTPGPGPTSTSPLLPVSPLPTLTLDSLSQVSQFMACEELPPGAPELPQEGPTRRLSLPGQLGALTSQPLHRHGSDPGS
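Further: peak tail current of the secondary pulse compared with the same well before compound.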

Row | SMILES | hERG current change (%, negative = inhibition) at 10uM [%]
1 | Cc1ccc(OCC(=O)Nc2ccc(N3CCN(C(=O)c4ccco4)CC3)cc2)cc1 | -56.1
2 | CCOC(=O)c1c(C)n(-c2ccccc2)c2ccc(O)c(CN(C)C)c12.Cl | -30.7
3 | O=C(Oc1coc(CSc2nnc(NC(=O)c3cccs3)s2)cc1=O)c1ccccc1 | 7.37
4 | CCN(CC)C(=O)Cn1c(=O)n(CCC(=O)Nc2ccc(F)cc2)c(=O)c2sccc21 | 14.9
5 | O=c1c2c(-c3ccc([N+](=O)[O-])cc3)csc2nc2n1CCC2 | -77.6
6 | COc1ccc(Nc2cc(C)c3ccc(O)cc3n2)cc1 | -58.4
7 | O=C(c1ccc(S(=O)(=O)c2ccccc2Cl)c([N+](=O)[O-])c1)N1CCN(Cc2ccccc2)CC1 | -25.3
8 | COc1ccc(S(=O)(=O)N2Cc3ccccc3CC2C(=O)N2CCOCC2)cc1OC (stereo not drawn) | -18.7
9 | CCn1cc(C(=O)N2CCCC(N3CCN(c4cccc(C(F)(F)F)c4)CC3)C2)cn1 (stereo not drawn) | -29.2
10 | CN(CC(=O)Nc1ccc(Cl)c(S(=O)(=O)N2CCOCC2)c1)C(=O)c1cccs1 | -44.2
11 | CCOC(=O)c1cnc2ccc(Br)cc2c1NCCCN1CCOCC1 | -39
12 | CC(=O)OC1N=C(c2ccc(Cl)cc2)c2cc(Br)ccc2NC1=O (stereo not drawn) | -55
13 | Cc1cccc(C)c1NC(=O)C(NC=O)c1ccc(N(C)C)cc1 (stereo not drawn) | -11.1
14 | CCn1ncc([C@@H]2C[C@H]3CN(Cc4ccccc4C)C(=O)[C@]34CCCN24)c1C | 17.7
15 | CCN1C(=O)c2cccc3c(NC(=O)c4ccccc4)ccc1c23 | 9.37
16 | O=C(Nc1ccccc1C(=O)O)c1ccc(NC(=O)c2ccc(Br)o2)cc1 | 11.7
17 | Cc1ccc(OCC(=O)N2CCN(CC3CC4C=CC3C4)CC2)cc1.O=C(O)C(=O)O (stereo not drawn) | -24.3
18 | O=C(Nc1ccccn1)C(NS(=O)(=O)c1cccc2nsnc12)c1ccccc1 (stereo not drawn) | -4.67
19 | CN(C)c1ccc(NC(=O)CN2CCN(c3ccc(F)cc3)CC2)cc1 | -4.56
20 | CC(=O)Nc1ccc(S(=O)(=O)NCc2nnnn2-c2ccc(F)cc2)cc1 | 3.41
21 | O=C(NCN1C(=O)C2C3C=CC(C3)C2C1=O)Nc1ccccn1 (stereo not drawn) | 9.67

Row | SMILES | hERG current change (%, negative = inhibition) at 10uM [%]
22 | Cl.O=C(/C=C/c1ccccc1)N1CCN(CC(O)COc2ccccc2)CC1 (stereo not drawn) | -69.7
23 | COc1ccc(CNCC(O)COc2ccc(C)cc2[N+](=O)[O-])cc1 (stereo not drawn) | -71.2
24 | O=[N+]([O-])c1ccc(S(=O)(=O)N(CC(O)CN2CCCCC2)c2ccccc2)cc1 (stereo not drawn) | -80.9
25 | COc1cnc(-c2ccccc2)nc1Oc1ccccc1C | -4.2
26 | CCC1CCCCN1CCCNC(=O)CN1C(=O)CSc2ccc(S(=O)(=O)N3CCC(C)CC3)cc21 (stereo not drawn) | -9.76
27 | CCOc1ccc(CCNC(=O)COC(=O)c2ccc(OC)c(OC)c2OC)cc1OCC | 12.2
28 | Cc1cccn2c(CN3CCCC(c4ccccc4)C3)c(C(=O)N3CCOCC3)nc12 (stereo not drawn) | -68.7
29 | O=C(NCCO)c1nc(C(=O)c2ccccc2)c2ccccc2n1 | 15.9
30 | CN1C(C(=O)NCC2CC2)CC2Cn3c(nc4ccccc43)C21 (stereo not drawn) | 15.5
31 | CCN(CC(=O)NC(=O)NCc1ccccc1)Cc1nc2ccccc2c(=O)[nH]1 | -12.9
32 | Br.O=C(CN1CCCCC1)c1ccc(OC(F)F)cc1 | -69.6
33 | COc1ccc(N2CCN(C(=O)C(=O)c3c(C)n(C)c4ccccc34)CC2)cc1 | 10.4
34 | O=C(C1CCCN(Cc2ccncc2)C1)N1CCc2ccccc2C1.O=C(O)C(=O)O (stereo not drawn) | -19.2
35 | CN(C)c1ccc2c(O)cc(=O)n(C)c2c1 | 6.76
36 | N#CC1=C(N)Nc2ncnn2C1c1ccccc1 (stereo not drawn) | 10.6
37 | CCOc1ccc(C(=O)C[n+]2cccc3cc(C)ccc32)cc1.[Br-] | -47.9
38 | CCOC(=O)c1cc(-c2ccc(N3CCOCC3)cc2)nn1-c1ccccc1 | -48.9
39 | CC(Nc1ncnc2sccc12)c1ccccc1 (stereo not drawn) | -29.8
40 | CNC(=O)c1ccc(NC(=O)/C=C/c2cccc(F)c2)cc1 | -18.3
41 | COc1cc(NC(=O)CN2CCC(Cc3ccccc3)CC2)c(C)cc1[N+](=O)[O-] | 6.01
42 | CC(=O)N/C(=C\c1ccccc1)C(=O)OCc1ccc(F)cc1 | -0.974
